HCMV inh – qHTS Assay for inhibitors of the human cytomegalovirus (HCMV) | HFF cells, HCMV-luciferase reporter, 72 h; hits give low values | activity change, negative = inhibition, % at 57.5 µM | hit rate 4.5% among 410,000; in the data active means activity change below about -60%; inconclusive means no clear call, values can overlap the other calls; inactive means above about -39%
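Inhibition of viral replication was scored as loss of reporter luminescence in HFFs infected with HCMV-luciferase (MOI 1 PFU/cell) for 72 h; compounds tested at 2 doses, normalized to buffer and Salinomycin controls.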
HCV inhibitor – qHTS Assay for Inhibitors of Hepatitis C Virus (HCV) | Huh7.5.1 HCVcc-Cre infection, luciferase reporter, 44 h | Potency, µM (titrated, usually from 41.8 µM), inactives show top-dose activity change, negative = inhibition, hits mostly inhibitors | hit rate 3.4% among 340,000 | AID 651820, 2012; active means well fitted inhibition curve with a large enough effect; inconclusive means small, poorly fitted or top-dose-only effect, or another doubt; inactive means no such curve, though single readings can be large or run the other way; further: potency means the concentration at half of the fitted maximal effect
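Compounds are dispensed onto cells plated 4 h earlier at 1,000 per well, with HCVcc-Cre virus (about 0.5 moi) added next. Following 44 h of culture, luminescent signal is measured for 15 sec after 15 min with substrate at room temperature.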
Vaccinia mCherry – qHTS for Stage-Specific Inhibitors of Vaccinia Orthopoxvirus: mCherry Reporter Primary qHTS; Vaccinia virus mCherry reporter infection, fluorescence; Potency, µM (top dose mostly 36.5 µM), for inactives: top-dose activity change, negative = inhibition, hits mostly inhibitors; hit rate 0.63% among 310,000; AID 720579, 2013; calls by dose curve; tested in A549 cells; further: potency means the concentration at half of the fitted maximal effect; nearly all actives have a fitted effect of over 35% in size
Vaccinia Venus – qHTS for Stage-Specific Inhibitors of Vaccinia Orthopoxvirus: Venus Reporter Primary qHTS | Vaccinia virus Venus reporter expression, fluorescence | Potency, µM (doses to about 36.5 µM), for inactives: top-dose activity change, negative = inhibition, usual class: inhibitors | hit rate 0.46% among 330,000 | AID 720580, 2013; calls by dose curve; tested in A549 cells; further: potency means the concentration at half of the fitted maximal effect; nearly all actives have a fitted effect of over 30% in size
MARV entry inh – qHTS for inhibitors of binding or entry into cells for Marburg Virus | Marburg virus pseudotyped entry inhibition, cell reporter | Potency, µM (highest dose often 37.8 µM), inactives show top-dose activity change, negative = inhibition, hits mostly inhibitors | hit rate 1.8% among 300,000 | AID 540276, 2011; calls by dose curve; tested in HEK293 cells; further: potency means the concentration at half of the fitted maximal effect
LASV entry inh – qHTS for Inhibitors of binding or entry into cells for Lassa Virus; Lassa virus pseudotype entry inhibition, cell reporter; Potency, µM (series often up to 37.9 µM), inactives show at the top dose activity change, negative = inhibition, most hits filed as inhibitors; hit rate 1.2% among 300,000; calls by dose curve; tested in HEK293 cells; further: potency means the concentration at half of the fitted maximal effect; nearly all actives have a fitted effect of over 50% in size
* hit, by the source's call; [ ] = remark or other dose. Shown are actives, neighbours in structure and some others; about 7.8% of the full set was active somewhere. On the % scale 0 is the no-effect control and ±100 the full control effect.

How did CC(C)N1C(=O)S/C(=C/c2ccc3c(c2)n(C)c(=O)n3C)C1=O do in these assays?
HCMV inh: 56.2; HCV inhibitor: inconclusive; MARV entry inh: inconclusive; LASV entry inh: -0.1%

What do the screens show for `O=C(Nc1ccc(F)cc1)N1CCN(c2ccccc2F)CC1`?
HCMV inh: -3.0; Vaccinia mCherry: -5.8%; Vaccinia Venus: -9.9%; MARV entry inh: inconclusive; LASV entry inh: 0.3%[46.1 µM]

How did COc1ccc(C(=O)COC(=O)c2ccc(N(C)C)cc2)cc1 do in these assays?
HCMV inh: -10.3; HCV inhibitor: -7.5%; Vaccinia mCherry: -0.3%; Vaccinia Venus: -11.4%; MARV entry inh: 0.2%[46.1 µM]; LASV entry inh: -0.5%[46.1 µM]

Results for O=C(NNc1nc(-c2ccccc2)cs1)c1ccc(F)cc1 ?
HCMV inh: -80.4*; HCV inhibitor: -18.5%; Vaccinia mCherry: inactive; Vaccinia Venus: -3.8%; MARV entry inh: -0.8%; LASV entry inh: 10.2%

How did COc1cc2cnc(-c3ccccc3)c(-c3cc(OC)c(OC)c(OC)c3)c2cc1OC do in these assays?
HCMV inh: 17.1; HCV inhibitor: 12.6µM*; Vaccinia mCherry: -14.8%; Vaccinia Venus: inconclusive

How did Cc1ccc(OCC(O)CNC2CCCC2)c(C)c1 (stereo not given) do in these assays?
HCMV inh: 88.9; HCV inhibitor: -27.4%

Results for Cc1ccc2c(=O)n3c(nc2c1)C(Cc1ccc(O)cc1)NC(=O)c1cc2ccccc2cc1-3 (stereo not given) ?
HCMV inh: -65.5*; Vaccinia mCherry: -18.2%; Vaccinia Venus: inconclusive

What do the screens show for `CCN1C[C@@]2(COC)C3[C@@H](OC)C4[C@@H]1C3([C@@H]1C[C@@]3(O)[C@H](OC(=O)c5ccccc5)[C@@H]1[C@]4(OC(C)=O)[C@@H](O)[C@@H]3OC)[C@H](OC)C[C@H]2O`?
MARV entry inh: 1.1%

Results for CCC(C)(C)n1nnnc1C(c1cc2ccc(OC)cc2[nH]c1=O)N1CCN(C2CCCCC2)CC1 (stereo not given) ?
HCMV inh: -13.8; HCV inhibitor: inconclusive; MARV entry inh: 13µM*; LASV entry inh: 16.1%

How did CCOc1ccc(-n2c(=O)c3sccc3n(CC(=O)Nc3cccc(OC)c3)c2=O)cc1 do in these assays?
HCMV inh: active; HCV inhibitor: 18.2%

How did COc1ccc(CNC(=O)CCCc2cn(C)c3ccccc23)c(OC)c1 do in these assays?
HCMV inh: inconclusive; Vaccinia mCherry: -12.8%; Vaccinia Venus: -4.5%; LASV entry inh: 7.6%[46.1 µM]

What do the screens show for `CCOC(=O)c1ccc2c(c1)N(CC(=O)Nc1ccc(C)cc1C)C(=O)c1ccccc1S2`?
HCMV inh: 6.5; Vaccinia mCherry: -5.6%; Vaccinia Venus: 4.2%; LASV entry inh: 10.5%[46.1 µM]

What do the screens show for `CC(C)CC(=O)NC(=S)Nc1ccc(S(=O)(=O)Nc2nccs2)cc1`?
HCMV inh: -70.6*; HCV inhibitor: 22.8%; Vaccinia mCherry: -25.4%; Vaccinia Venus: -12.6%; MARV entry inh: 10.5%; LASV entry inh: -12.6%

How did COc1cc(C2C(=O)N(C3CCC(C)CC3)CC(=O)N2CCc2ccc(Cl)cc2)ccc1OC(C)C (stereo not given) do in these assays?
HCMV inh: -9.7; Vaccinia mCherry: -1.2%; Vaccinia Venus: -5.5%; LASV entry inh: -7.1%[46.1 µM]

How did CCCCC(O)(c1ccc(CC)cc1)C(CN1CCOCC1)c1ccccc1 (stereo not given) do in these assays?
HCMV inh: -71.3*; HCV inhibitor: inconclusive

What do the screens show for `CN(C)CCNC(=O)c1sc2nc(-c3ccccc3)cc(C(F)(F)F)c2c1N`?
HCMV inh: -9.2; HCV inhibitor: 10µM*; Vaccinia mCherry: inconclusive; Vaccinia Venus: inconclusive; MARV entry inh: 5.01µM*; LASV entry inh: inconclusive

Results for Cc1cc2ccccc2cn1 ?
Vaccinia mCherry: -10.1%; Vaccinia Venus: -4.7%

What do the screens show for `O=C1NC(Cc2ccc(O)cc2)c2nc3cc(Cl)ccc3c(=O)n2-c2cc(Cl)ccc21` (stereo not given)?
HCMV inh: -19.7; HCV inhibitor: 25.1µM*; Vaccinia mCherry: inconclusive; Vaccinia Venus: inconclusive

How did COCC(=O)Nc1cc(C(=O)N2CCc3c([nH]c4ccccc34)C2)cc2nc(-c3ccccc3)n(C)c12 do in these assays?
Vaccinia mCherry: -11.5%; Vaccinia Venus: -6.4%

Results for COc1cccc(CN2C(=O)c3ccccc3Sc3ccc(C(=O)N(C)Cc4ccccc4)cc32)c1 ?
HCMV inh: inconclusive; Vaccinia mCherry: -9.2%; Vaccinia Venus: -2.1%; MARV entry inh: inconclusive; LASV entry inh: inconclusive

Results for CCCc1cc(=O)[nH]c(SCC(=O)Nc2sc(C(N)=O)c(C)c2C(=O)OCCOC)n1 ?
HCMV inh: -62.5*; HCV inhibitor: inconclusive

Results for Cc1oc2ncnc(N3CCCCC3)c2c1C(=O)N1CCN(c2cccc(C(F)(F)F)c2)CC1 ?
HCMV inh: -3.1; Vaccinia mCherry: -13.7%; Vaccinia Venus: 4.6%; LASV entry inh: 7.7%[46.1 µM]

What do the screens show for `Cc1ccc(NC(=O)c2cc(C)nc3ccccc23)cc1`?
HCMV inh: 14.7; HCV inhibitor: -29.9%

Results for CN(CC(=O)Nc1ccc(Cl)c(C(F)(F)F)c1)C(=O)c1ccc(OCC2CCCO2)cc1 (stereo not given) ?
HCMV inh: -72.6*; HCV inhibitor: 10µM*; Vaccinia mCherry: inconclusive; Vaccinia Venus: inconclusive; MARV entry inh: inconclusive; LASV entry inh: inconclusive

How did O=C(NC1CCc2ccccc21)c1cc(COc2ccc(F)cc2F)on1 (stereo not given) do in these assays?
HCMV inh: -22.5; HCV inhibitor: inconclusive; Vaccinia mCherry: -15.0%; Vaccinia Venus: 13.2%; MARV entry inh: inconclusive; LASV entry inh: 6.1%

Results for CCn1c2ccccc2c2cnc(N=CN(C)C)c(C#N)c21 ?
HCMV inh: -69.5*; HCV inhibitor: 12.6µM*; Vaccinia Venus: -44.8%; MARV entry inh: inconclusive; LASV entry inh: -8.4%

How did CN(Cc1cnc2nc(N)nc(N)c2n1)c1ccc(C(=O)NC(CCC(=O)O)C(=O)O)c2ccccc12 (stereo not given) do in these assays?
HCMV inh: -101.2*; HCV inhibitor: -16.2%; Vaccinia mCherry: 3.16µM*; Vaccinia Venus: inconclusive; MARV entry inh: inconclusive; LASV entry inh: inconclusive
